Screens (PubChem)
An excerpt weighted towards active compounds, which were near 2.5% of everything screened.
LMP1 NFkB inh: reduces LMP1-driven NF-kappaB luciferase signal; LMP1-induced NF-kappaB luciferase reporter cells, luminescence; 350,000 compounds, 0.69% hits; AID 504558; inhibition, % at 12.5 µM; in the data active = inhibition above about 41%; inconclusive = no clear call, values can overlap the other calls
TWEAK-Fn14 inh: TWEAK-Fn14 signaling inhibition. TWEAK-stimulated Fn14 reporter cells, luciferase luminescence, 8 h. inhibition, % at 10 µM. 360,000 compounds, 2% hits. AID 1159606; in the data active = inhibition above about 50%
EWS-Fli block: EWS/Fli transcriptional activity inhibition. A673 NR0B1-luciferase reporter, viability-normalised. inhibition, % at 12.6 µM. 350,000 compounds, 0.67% hits. AID 651661;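 active = mean inhibition of at least 50% after viability correction, with every replicate also passing that limit; inconclusive = mean reaches 50% but only one of two replicates passes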;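 note: firefly luciferase signal divided by Alamar Blue viability fluorescence both relative to DMSO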
LGR2 antag: inhibitors of bursicon-induced Drosophila LGR2 receptor cAMP signaling | 380,000 compounds, 0.35% hits | inhibition, % at 9.99 µM | AID 720647 | HEK293 LGR2, CRE-luciferase, bursicon-stimulated, 4 h;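 active = drop in luminescence signal, shown as inhibition above about 50% in the replicate tests, limit read from the data, passing the limit was not always enough; inconclusive = probably only some replicates passing the limit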;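 note: agonist challenge used bursicon conditioned medium at about half maximal strength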
TROY signal inh: inhibitors of TROY-dependent NF-kB signaling | Q293 LMP1-TROYcd NF-kB luciferase reporter, 4 h | 360,000 compounds, 0.98% hits | inhibition, % at 10 µM;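 active = compounds whose plate-normalised and pattern-corrected inhibition of the luciferase reporter signal at the single screening dose is 50% or more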
Each line names hits and unclear results; the compound was inactive in the other large screens; ! = repeats disagree.

Cc1ccc(C(C(=O)NCc2ccccc2)N(Cc2cccs2)C(=O)c2ccc3c(c2)OCCO3)cc1 (configuration not stated)	TWEAK-Fn14 inh 54
COc1ccc(/C=C\C(=O)NCc2ccc3c(c2)cc(C)n3C)cc1OC	LMP1 NFkB inh 67
COc1ccc(Cc2c(C(C)(C)C)nc3ccc(Br)cn23)c(C)c1	TROY signal inh 93 (no result: LMP1 NFkB inh, LGR2 antag)
CCCNC(=O)[C@@H]1[C@@H](CO)[C@@H]2Cn3c(ccc(/C=C/c4ccccc4)c3=O)[C@H]1N2C(=O)c1ccncc1	none (no result: LMP1 NFkB inh, TWEAK-Fn14 inh, TROY signal inh)
Clc1ccc(-c2cn3cc(Cl)ccc3n2)cc1	TWEAK-Fn14 inh 75
Oc1ccc2ccccc2c1N=Nc1ccccc1F	none
CC(=O)N(C)C[C@@H]1Oc2cc(C3=CCCC3)ccc2S(=O)(=O)N([C@@H](C)CO)C[C@H]1C	none (no result: LMP1 NFkB inh, TWEAK-Fn14 inh, TROY signal inh)
CN(C)c1ccc(N=Cc2ccco2)cc1	TWEAK-Fn14 inh 51 (no result: EWS-Fli block, LGR2 antag)
O=C(CCN1CCCCC1)NCC[C@H]1CC[C@H](NC(=O)Nc2ccc(Cl)cc2)[C@@H](CO)O1	none (no result: LMP1 NFkB inh, TWEAK-Fn14 inh, TROY signal inh)
O=C(N[C@@H]1CC[C@H](CCNC(=O)C2CCCC2)O[C@H]1CO)c1ccccn1	none (no result: LMP1 NFkB inh, TWEAK-Fn14 inh, TROY signal inh)
Cn1c(=N)n(CC(=O)c2ccc(F)cc2)c2ccccc21	EWS-Fli block 77.6
O=C(C1CCN(c2ncnc3c2nc2n3CCCCC2)CC1)N1CCN(c2cccc(Cl)c2)CC1	TWEAK-Fn14 inh 54 (no result: EWS-Fli block)
c1ccc(-c2cnc(-c3ccccc3)nn2)cc1	LGR2 antag 74
Cc1ccccc1C(=O)N1CCN(c2ccc(NC(=O)c3ccc([N+](=O)[O-])o3)cc2)CC1	EWS-Fli block 61
O=C(C[C@H]1CC[C@H](NC(=O)Nc2cccc(F)c2)[C@H](CO)O1)NCC1CC1	none (no result: LMP1 NFkB inh, TWEAK-Fn14 inh, TROY signal inh)
COc1ccccc1NS(=O)(=O)c1ccc2oc(SCc3ccc(C#N)cc3)nc2c1	TWEAK-Fn14 inh 57.7 (no result: EWS-Fli block)
CC1CCCCN1C(=O)c1cc(-c2ccc3c(c2)OCO3)on1 (configuration not stated)	none
C[C@H]1CN([C@@H](C)CO)C(=O)c2cc(-c3ccccc3F)cnc2O[C@@H]1CN(C)C(=O)CN(C)C	none (no result: LMP1 NFkB inh, TWEAK-Fn14 inh, TROY signal inh)
O=C(C1CCOCC1)N1C[C@@H]2[C@H](c3ccccc31)[C@@H](CO)N2C(=O)Nc1ccccc1F	none (no result: LMP1 NFkB inh, TWEAK-Fn14 inh, TROY signal inh)
Cc1ccc(OCC(=O)N/N=C\c2ccc(-c3cccc(C(=O)O)c3)o2)c(C)c1	none (no result: EWS-Fli block)
CCOC(=O)c1sc(NC(=O)c2ccc(S(=O)(=O)N3CCOCC3)cc2)nc1-c1ccccc1	TWEAK-Fn14 inh 65
Cc1ccccc1C(=O)N1CCN(c2ccc(NC(=O)c3ccco3)cc2Cl)CC1	LMP1 NFkB inh 51 (no result: EWS-Fli block, LGR2 antag)
COc1ccc(NC(=S)NCc2cccs2)cc1	LMP1 NFkB inh 57
CCS(=O)(=O)Nc1ccc2c(c1)C(=O)N(C)C[C@H](OC)[C@@H](C)CN(C(=O)NC(C)C)[C@@H](C)CO2	none (no result: LMP1 NFkB inh, TWEAK-Fn14 inh, TROY signal inh)
Cc1ccc(S(=O)(=O)/N=C2\C=C(NS(=O)(=O)c3ccccc3)C(=O)c3ccccc32)cc1	none
COc1cccc(-c2ccc3c(c2)[C@H]2[C@H](CCN2Cc2ccccc2OC)[C@H](CO)N3)c1	none (no result: LMP1 NFkB inh, TWEAK-Fn14 inh, TROY signal inh)
CCN1CCN(Cc2ccc(NC(=O)c3cc(NC(=O)c4cnnc5ccccc45)cc(OC)c3)cc2C(F)(F)F)CC1	none
COc1ccccc1NC(=O)N1CC(=O)N2[C@H](CO)[C@H](c3ccc(-c4ccc(F)cc4)cc3)[C@@H]2C1	none (no result: LMP1 NFkB inh, TWEAK-Fn14 inh, TROY signal inh)
N#C/C(=C/c1ccc(-c2ccccc2)o1)c1nc(-c2cccs2)cs1	EWS-Fli block 83.0
O=C(c1cccnc1)N1CC[C@@H]2[C@H]1c1cc(C#Cc3cccnc3)ccc1N[C@@H]2CO	none (no result: LMP1 NFkB inh, TWEAK-Fn14 inh, TROY signal inh)
OC1(c2ccccc2)CC(c2ccccc2)c2ccccc2O1 (configuration not stated)	TROY signal inh 50
CN(C)c1ccc(C2NC(=O)c3ccccc3N2)cc1 (configuration not stated)	TWEAK-Fn14 inh 62, LGR2 antag 54
Cc1ccccc1OCC(=O)Nc1cccc(C(=O)O)c1	LMP1 NFkB inh 77, TWEAK-Fn14 inh 59, EWS-Fli block 83, LGR2 antag 101
COc1ccc2c3c([nH]c2c1)[C@@H](CO)N(C(=O)C1CCC1)CC31CN(S(C)(=O)=O)C1	none (no result: LMP1 NFkB inh, TWEAK-Fn14 inh, TROY signal inh)
O=C(Cc1ccccc1)N1C[C@H]2[C@@H](c3ccccc31)[C@@H](CO)N2C(=O)c1cccc(F)c1	none (no result: LMP1 NFkB inh, TWEAK-Fn14 inh, TROY signal inh)
COc1ccc(C(C)(O)c2nc(-c3ccncc3)cs2)cc1 (configuration not stated)	EWS-Fli block 59 (no result: LMP1 NFkB inh)
CO[C@@H]1CN(C)C(=O)c2ccc(NC(=O)Cc3ccccc3)cc2OC[C@@H](C)N(C(=O)c2ccccc2F)C[C@@H]1C	none (no result: LMP1 NFkB inh, TWEAK-Fn14 inh, TROY signal inh)
CNC(=O)COC(=O)c1cc(F)c(F)cc1Cl	TWEAK-Fn14 inh 87 (no result: EWS-Fli block, LGR2 antag)
O=C(Nc1ccccc1)N1CCCCN2[C@H](CO)[C@H](c3ccc(C#Cc4ccccc4)cc3)[C@@H]2C1	none (no result: LMP1 NFkB inh, TWEAK-Fn14 inh, TROY signal inh)
COc1cccc(C=Nc2ccc(N3CCOCC3)cc2)c1O	none
Cc1ccccc1CN(c1ccc(C(=O)NCc2cccnc2)cc1)S(C)(=O)=O	LMP1 NFkB inh 52
CCOC(=O)c1[nH]cnc1N=Nc1c(O)ccc2ccccc12	LMP1 NFkB inh 46.7 (no result: EWS-Fli block)
Cc1ccc(-c2nc(-c3ccccc3)no2)cc1	TWEAK-Fn14 inh 62.0 (no result: EWS-Fli block, LGR2 antag)
C[C@@H]1CCCCO[C@@H](CN(C)S(=O)(=O)c2cn(C)cn2)[C@@H](C)CN([C@@H](C)CO)C(=O)c2cc(NS(=O)(=O)c3ccc(Cl)cc3)ccc2O1	none (no result: LMP1 NFkB inh, TWEAK-Fn14 inh, TROY signal inh)
CN1C(=O)c2cc(NC(=O)C3CC3)ccc2OC[C@@H]2O[C@H](CC(=O)NCc3ccccc3F)CC[C@H]21	none (no result: LMP1 NFkB inh, TWEAK-Fn14 inh, TROY signal inh)
C(=C\c1ccccc1)/CN1CCN(C(c2nnnn2-c2ccc3c(c2)OCCO3)C2CC2)CC1 (configuration not stated)	TWEAK-Fn14 inh 58 (no result: LMP1 NFkB inh)
CCc1ccc(S(=O)(=O)/N=C2\C=C(Nc3cccc(C(=O)O)c3)C(=O)c3ccccc32)cc1	TWEAK-Fn14 inh 98
CC(C)CC(NC(N)=O)C(=O)Nc1ccc2c(c1)OCO2 (configuration not stated)	none
C[C@H](CO)N1C[C@H](C)[C@@H](CN(C)Cc2ccc(-c3ccccc3)cc2)Oc2ncc(-c3cccnc3)cc2C1=O	EWS-Fli block 69 (no result: LMP1 NFkB inh, TWEAK-Fn14 inh, TROY signal inh)
CCc1ccc(NCc2nc3ccccc3c(=O)[nH]2)cc1	TROY signal inh 67 (no result: EWS-Fli block, LGR2 antag)
CO[C@H]1CN(C)C(=O)c2ccc(NC(=O)c3nc4ccccc4s3)cc2OC[C@@H](C)N(Cc2cncnc2)C[C@@H]1C	none (no result: LMP1 NFkB inh, TWEAK-Fn14 inh, TROY signal inh)
CO[C@H]1CN(C)C(=O)c2cccc(C#N)c2OC[C@@H]2O[C@H](CC[C@H]2OC)CCN(C)C(=O)[C@H]1C	none (no result: LMP1 NFkB inh, TWEAK-Fn14 inh, TROY signal inh)
COC(=O)c1ccc(NN=Nc2ccc(C)cc2)cc1	none (no result: EWS-Fli block)
CCOC(=O)c1ccc(-n2c(CN3CCN(CC)CC3)nc3ccc([N+](=O)[O-])cc3c2=O)cc1	none
Cn1cccc1C(=O)OCC(=O)Nc1ccc2c(c1)OCO2	LMP1 NFkB inh 44.2
O=C(Nc1ccc(Cl)cc1)c1ccc2snnc2c1	LMP1 NFkB inh 80
C[C@H](CO)N1C[C@H](C)[C@H](CN(C)S(=O)(=O)c2ccccc2)Oc2ncc(C#CCN(C)C)cc2C1=O	none (no result: LMP1 NFkB inh, TWEAK-Fn14 inh, TROY signal inh)
COC(=O)/C(=C\c1ccc(O)cc1)c1nc2ccccc2[nH]1	none
COc1ccc(S(=O)(=O)N(C)C[C@H]2OCCCC[C@@H](C)Oc3ccc(NS(=O)(=O)c4ccc(F)cc4)cc3C(=O)N([C@@H](C)CO)C[C@@H]2C)cc1	none (no result: LMP1 NFkB inh, TWEAK-Fn14 inh, TROY signal inh)
